# RGS12 GoLoco inh: blocks human Gai1 binding to RGS12 GoLoco peptide, red readout; P63096; Gai1:RGS12 GoLoco peptide FP, rhodamine, 10 min; Potency, µM (doses to about 61.6 µM), for inactives: top-dose activity, negative = inhibition, usual class: inhibitors; 230,000 compounds, 0.44% hits; active = well fitted inhibition curve with a large enough effect, not every such curve was filed as active; inactive = no such curve, though single readings can be large or run the other way; note: nearly all actives have a fitted effect of over 30% in size
# Target sequence (P63096 whole entry, looked up): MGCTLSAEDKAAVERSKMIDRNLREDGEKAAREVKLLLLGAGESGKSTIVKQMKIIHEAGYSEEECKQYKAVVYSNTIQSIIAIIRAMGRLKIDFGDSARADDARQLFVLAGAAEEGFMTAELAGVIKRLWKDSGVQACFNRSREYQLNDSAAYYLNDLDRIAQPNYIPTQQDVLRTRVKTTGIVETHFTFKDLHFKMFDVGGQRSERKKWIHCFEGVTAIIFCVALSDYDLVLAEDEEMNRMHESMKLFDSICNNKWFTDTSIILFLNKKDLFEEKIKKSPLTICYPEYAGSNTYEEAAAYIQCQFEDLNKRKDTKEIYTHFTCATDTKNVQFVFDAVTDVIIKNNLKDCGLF
# RECQ1 inh: RECQ1 (human) helicase inhibition; AID 2549; 240,000 compounds, 0.54% hits; P46063; Potency, µM (series often up to 57.3 µM), for inactives: at the top dose activity, negative = inhibition, actives largely listed as inhibitors; RECQ1 DNA unwinding, red fluorescence kinetic read;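 note: plate controls were vehicle for no effect and no enzyme for full effect; nearly all actives have a fitted effect of over 30% in size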
#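 50 nM RECQ1T1 preincubated 15 min with compound in Tris pH 8.0 buffer with MgCl2, DTT, Tween-20 and 2.5 ug/ml poly(dI-dC); started with 200 nM TAMRA/BHQ-2 forked duplex and 2 mM ATP. Unwinding read as fluorescence (525/598 nm), two reads 2 h apart.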
# L3MBTL1 inh: blocks human L3MBTL1; Q9Y468; AlphaScreen L3MBTL1–H3K9me1 peptide binding; Potency, µM (doses to about 57.1 µM), for inactives: top-dose activity, negative = inhibition, actives largely listed as inhibitors; 230,000 compounds, 0.66% hits; AID 485360; note: nearly all actives have a fitted effect of over 60% in size
#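 Read-out is AlphaScreen signal from streptavidin donor and nickel chelate acceptor beads (10 ug/mL final each) bridging L3MBTL1 (50 nM) and biotinylated K9-monomethylated H3(1-15) peptide (75 nM), after 30 min compound exposure at room temperature.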
# BLM helicase inh: blocks DNA unwinding by human BLM helicase; 350,000 compounds, 0.2% hits; recombinant BLM DNA unwinding, fluorescence dequenching; Potency, µM (titrated, usually from 56.1 µM), for inactives: at the highest dose activity change, negative = inhibition, usual class: inhibitors; P54132;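 note: plate controls were vehicle for no effect and no enzyme for full effect; nearly all actives have a fitted effect of over 35% in size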
# APEX1 inh: APE1 (human) endonuclease inhibition; P27695; recombinant APE1, TAMRA/BHQ-2 abasic DNA cleavage fluorescence; Potency, µM (top dose mostly 65.8 µM), for inactives: at the top dose activity change, negative = inhibition, hits mostly inhibitors; 350,000 compounds, 0.35% hits; AID 2517;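 note: plate controls were vehicle for no effect and reference inhibitor for full effect; nearly all actives have a fitted effect of over 55% in size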
# Target sequence (P27695 whole entry, looked up): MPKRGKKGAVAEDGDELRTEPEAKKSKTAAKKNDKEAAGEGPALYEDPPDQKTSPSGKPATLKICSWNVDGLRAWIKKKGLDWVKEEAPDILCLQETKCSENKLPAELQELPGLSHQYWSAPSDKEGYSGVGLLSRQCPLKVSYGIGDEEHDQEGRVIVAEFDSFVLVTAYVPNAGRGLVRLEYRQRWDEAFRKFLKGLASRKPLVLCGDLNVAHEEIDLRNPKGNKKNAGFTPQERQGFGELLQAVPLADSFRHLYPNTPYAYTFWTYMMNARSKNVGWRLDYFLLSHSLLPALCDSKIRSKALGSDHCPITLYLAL
#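 Compound pre-exposure to 0.75 nM APE1, 15 min at ambient temperature. Reaction initiated with 50 nM TAMRA/BHQ-2 THF substrate, read immediately in kinetic mode, 525 nm excitation, 598 nm emission.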
# KDM4E inh: inhibitors of human JMJD2E histone demethylase; Potency, µM (series often up to 57.1 µM), for the others: top-dose activity change, negative = inhibition, usual class: inhibitors; JMJD2E catalytic domain, FDH-coupled NADH fluorescence (FDH is formaldehyde dehydrogenase); 230,000 compounds, 1.6% hits; active = well fitted inhibition curve with a large enough effect, not every such curve was filed as active; inconclusive = small, poorly fitted or top-dose-only effect, or another doubt; inactive = no such curve, though single readings can be large or run the other way;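 note: 0% = wells with enzyme and -100% = buffer wells without enzyme; nearly all actives have a fitted effect of over 50% in size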
# * marks the source's active call; other numbers are inactive results; i = inactive; u = inconclusive; x = no result shown; ! = not confirmed by another sample; [ ] = another dose, or the depositor's remark. This is one part of a sample in which hits are shown more often than they occur. Unless noted, calls come from the whole dose curve; as a rule, active = well fitted curve in the direction sought with a large enough effect; inconclusive = small, poorly fitted or top-dose-only effect, or another doubt; inactive = no such curve, though single readings can be large; an effect the other way counts as inactive or inconclusive. Unless noted, % is set by controls: 0 for no effect and ±100 for the full control effect; potency is the fitted concentration of half-maximal effect.
SMILES,RGS12 GoLoco inh,RECQ1 inh,L3MBTL1 inh,BLM helicase inh,APEX1 inh,KDM4E inh
CN1C(=O)NC(=O)/C(=C/c2ccc([N+](=O)[O-])o2)C1=O,-24%,i,25µM*,-8%,u,u
CCN1C[C@]2(C)CC[C@H](OC)[C@@]34[C@H]1C1(OCO[C@@]15C[C@H](OC)C1C[C@]3(O)C5[C@H]1OC)[C@@H](O)[C@H]24,2%,-7%,x,-1%,5%,8%
Nc1ccc2nonc2c1[N+](=O)[O-],14µM*,-1%,1%,-9%,3%,6%
S=P(C1CCCCC1)(C1CCCCC1)[C@H](c1cccnc1)N1CCCC1,6%[14.2 µM],x,x,x,x,x
O=C(O)c1ccc2c(c1)C1C(Cl)C(Sc3ccccc3[N+](=O)[O-])CC1C(c1cccc([N+](=O)[O-])c1)N2 (centres undefined),2%,-19%,22µM*,-19%,-10%,-19%
CC(C)c1ccc2c(c1O)CCC1C3=C(CC[C@]21C)C(=O)OC3 (some centres undefined),7%,i,x,-1%,-4%,0%
Cc1cccc(N)c1C,2%,-2%,x,x,3%,x
Cc1ccccc1N1C(=O)/C(=C/c2ccco2)C(=O)NC1=S,x,x,x,0.89µM*,0.075µM*,x
COc1ccc(-n2c(C)cc(C(=O)C[N+]34CCN(CC3)CC4)c2C)cc1,-19%,-8%,x,-8%,12%,22µM*
c1ccc(C2CO2)cc1 (centres undefined),0%,1%,x,x,26%,x
Cc1cc(/C=C2/C(=O)NC(=O)N(Cc3ccco3)C2=O)c(C)n1-c1ccccc1O,27%,-1%,-15%,-2%,-6%,32µM*
CCOc1ccc(N2C(=O)/C(=C\c3cccs3)C(=O)NC2=S)cc1,62%,-21%,25µM*,-4%,-6%,-4%
O=[N+]([O-])c1ccc(N2CCCCCC2)c2nonc12,x,x,-14%,-22%,-55%,x
Nc1ccccc1-c1ccccc1,-4%,-3%,x,x,4%,x
OCC[n+]1c2ccccc2nc2ccc(N3CCOCC3)cc21,18%,13µM*,u,u,-9%,u
O=C(O[C@@H]1Cc2c(O)cc(O)cc2O[C@@H]1c1cc(O)c(O)c(O)c1)c1cc(O)c(O)c(O)c1,-4%,3.2µM*,x,-5%,0.89µM*,8.9µM*
O=c1c2ccccc2nc(/C=C/c2ccccc2)n1-c1ccc(O)cc1,x,x,x,-6%,-5%,x
CN1C(=O)NC(=O)/C(=C/c2ccc([N+](=O)[O-])s2)C1=O,-3%,u,x,-1%,u,22µM*
CN(CCC(=O)O)C1=Nc2ccc(Cl)cc2C(c2ccccc2)=[N+]([O-])C1,4%[14.2 µM],x,x,x,x,x
CC(C)c1cc2c(c(O)c1O)[C@@]1(C(=O)O)CCCC(C)(C)[C@@H]1CC2,-10%,-20%,x,-11%,0%,x
CCCCn1c(O)c(/C=N/NC(=O)c2ccncc2)c(=O)[nH]c1=O,-4%,-13%,-2%,-2%,0%,8.9µM*
N[C@H](Cc1ccccc1)c1nn[nH]n1,-3%[14.2 µM],x,x,x,x,x
CC(C)(C)c1ccc(O)c(C[N+](C)(C)C)c1,-39%[14.2 µM],x,x,x,x,x
C[N+]1(C)[C@@H]2CC[C@H]1CC(OC(=O)c1c[nH]c3ccccc13)C2 (some centres undefined),x,x,x,x,-11%,x
Cc1ccc(N=Nc2cc(C)ccc2N)cc1,4%,-8%,14µM*,-2%,11%,3%
SMILES,RGS12 GoLoco inh,RECQ1 inh,L3MBTL1 inh,BLM helicase inh,APEX1 inh,KDM4E inh
O=[N+]([O-])c1ccc(NCc2ccc(Cl)cc2)c2ccncc12,x,x,x,-14%,53%,x
CC(=O)N1CC[N+](C)(C)CC1,-35%,-6%,x,-7%,1%,11µM*
COC(=O)c1ccccc1N,32µM*,-17%,x,x,0%,x
COC[C@H]1OC(=O)c2coc3c2[C@@]1(C)C1=C(C3=O)[C@H]2CCC(=O)[C@@]2(C)C[C@H]1OC(C)=O,-1%,13µM*,x,1%,-9%,11µM*
C=CCOC(=O)c1ccccc1N,3%,-6%,8%,x,4%,x
CC(C)C[C@H]1C(=O)N2CCCC2[C@]2(O)O[C@](NC(=O)[C@@H]3C=C4c5cccc6[nH]c(Br)c(c56)C[C@H]4N(C)C3)(C(C)C)C(=O)N12 (some centres undefined),-8%,-17%,x,-9%,-6%,u
C/C=C1/C[C@@H](C)[C@](O)(CO)C(=O)OCC2=CCN3CC[C@@H](OC1=O)C23 (some centres undefined),6%,22µM*,x,-1%,u,-13%
COc1ccc(NC(=O)CN(C)S(=O)(=O)c2ccc3[nH]c(=O)oc3c2)cc1,x,x,x,-2%,67%,x
Cc1c(N=Nc2c(O)n(Cc3ccccc3)c(=O)[nH]c2=O)c(=O)n(-c2ccccc2)n1C,2%,-2%,u,-15%,15%,7.1µM*
C[C@@H]1NCCc2cc(O)c(O)cc21,3.5µM*,-8%[25.9 µM],-1%,1%[21.4 µM],u,11µM*
COc1cc(-c2oc3cc(O)cc(O)c3c(=O)c2O)ccc1O,x,-10%,x,-6%,u,x
C[N+]1(C)C2CCC1CC(OC(=O)c1ccccc1)C2 (centres undefined),4µM*,i,x,2%,-3%,-11%
NCCSC(c1ccccc1)c1ccccc1,0%[14.2 µM],x,x,x,x,x
CC(=O)[C@@H]1CC[C@H]2[C@@H]3CC[C@@H]4CC(=O)CC[C@]4(C)[C@H]3CC[C@]12C,4%,14%,x,x,1%,x
COc1cc2c(cc1OC)[C@@H]1C(=O)c3ccc(OC)c(CC=C(C)C)c3OC1CO2 (some centres undefined),-4%,-21%,x,-10%,u,18µM*
CCOc1ccc(N2C(=O)/C(=C/c3ccco3)C(=O)NC2=S)cc1,x,x,-8%[2.29 µM],u,21µM*,x
C[N+]1(C)CCN(c2ccccc2)CC1,28µM*!,-9%,1%,-6%,-7%,-26%
NC(N)=NN=Cc1c(Cl)cccc1Cl,4%,8%,x,48%,1%,14%
C[n+]1ccc(-c2ccncc2)cc1,10µM*,-4%,-2%,0%,-1%,-1%
